Reference: the supplement of paper PMC6555819

Experiments:
Assay in all cases: PBM binding z-score (relative to random genomic background probes); higher = stronger binding; sequences stand for … in GC…GCGATTGACAGCGTAGAATGAAGG
[1] = tested on: FXR:RXRa (NR concentration 270 nM, RXRa partner concentration 90 nM)
How it was run: (§1)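 Probes were double-stranded and carried 34-nt variable regions with direct-repeat seeds, single-nucleotide variants, half-site ablations and random human genomic background sequences, printed on custom Agilent 4×180K protein-binding microarrays. Arrays were incubated 1 h with ligand-free nuclear receptor dimers in PBS pH 7.4, 2% milk, 0.02% Triton X-100, 1 mM DTT, 0.2 mg/mL BSA and 0.4 mg/ml salmon testes DNA. Antibodies against each partner (one per run) detected binding, and scanned fluorescence was regression-normalized. Binding z-scores use the random background probes as reference.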

[2] = tested on: LXRa:RXRa (NR concentration 270 nM, RXRa partner concentration 90 nM)
How it was run: as §1

[3] = tested on: LXRa homodimer (NR concentration 270 nM)
How it was run: as §1

[4] = tested on: LXRb:RXRa (NR concentration 270 nM, RXRa partner concentration 90 nM)
How it was run: as §1

[5] = tested on: LXRb homodimer (NR concentration 270 nM)
How it was run: as §1

[6] = tested on: PPARa:RXRa (NR concentration 270 nM, RXRa partner concentration 90 nM)
How it was run: as §1

[7] = tested on: PPARg:RXRa (NR concentration 180 nM, RXRa partner concentration 90 nM)
How it was run: as §1

[8] = tested on: PPARg:RXRa 270nM:90nM, anti-RXR (NR concentration 270 nM, RXRa partner concentration 90 nM)
How it was run: as §1

[9] = tested on: PPARg:RXRa 30nM:10nM, anti-RXR (NR concentration 30 nM, RXRa partner concentration 10 nM)
How it was run: as §1

[10] = tested on: PPARg:RXRa 90nM:30nM, anti-RXR (NR concentration 90 nM, RXRa partner concentration 30 nM)
How it was run: as §1

[11] = tested on: PPARg:RXRa DBDmut IVT, anti-RXR (DBD mutation: RXRa K156A/R161A, NR concentration 270 nM, RXRa partner concentration 90 nM)
How it was run: as §1

[12] = tested on: PPARg:RXRa IVT, anti-PPARg (NR concentration 270 nM, RXRa partner concentration 90 nM)
How it was run: as §1

[13] = tested on: PPARg DBDmut:RXRa IVT, anti-PPARg (DBD mutation: PPARg1 K132A/R137A, NR concentration 270 nM, RXRa partner concentration 90 nM)
How it was run: as §1

[14] = tested on: PPARg DBDmut IVT, anti-PPARg (DBD mutation: PPARg1 K132A/R137A, NR concentration 270 nM)
How it was run: as §1

[15] = tested on: PPARg homodimer (NR concentration 180 nM)
How it was run: as §1

[16] = tested on: PXR:RXRa (NR concentration 270 nM, RXRa partner concentration 90 nM)
How it was run: as §1

[17] = tested on: PXR homodimer (NR concentration 270 nM)
How it was run: as §1

[18] = tested on: RARa:RXR (NR concentration 270 nM, RXRa partner concentration 90 nM)
How it was run: as §1

[19] = tested on: RARa homodimer (NR concentration 270 nM)
How it was run: as §1

[20] = tested on: RARb:RXRa (NR concentration 270 nM, RXRa partner concentration 90 nM)
How it was run: as §1

Sequence | PBM binding z-score [1] | PBM binding z-score [2] | PBM binding z-score [3] | PBM binding z-score [4] | PBM binding z-score [5] | PBM binding z-score [6] | PBM binding z-score [7] | PBM binding z-score [8] | PBM binding z-score [9] | PBM binding z-score [10] | PBM binding z-score [11] | PBM binding z-score [12] | PBM binding z-score [13] | PBM binding z-score [14] | PBM binding z-score [15] | PBM binding z-score [16] | PBM binding z-score [17] | PBM binding z-score [18] | PBM binding z-score [19] | PBM binding z-score [20]
ATCGAAAGGTCGACGAGGTGAGTAGACACCGTTT | 4.89 | 3.41 | -0.158 | 2.75 | 0.205 | 4.45 | 3.11 | 3.63 | 1.22 | 2.45 | 0.417 | 2.09 | 0.633 | 0.273 | 1.49 | 2.93 | 0.455 | 3.91 | 0.813 | 3.89
TCTCGTTGGTCACGGAGGTCACACACGACGGGTA | 3.3 | 3.62 | 1.88 | 3.75 | 1.11 | 3.85 | 2.5 | 3.71 | 2.93 | 3.47 | 1.58 | 3.31 | 0.735 | 1.33 | 2.82 | 4.37 | 0.995 | 4.41 | 1.01 | 4.02
ACTATCAGGCCAAGTTTGGGTCACTCAAACAAAG | 0.363 | 0.344 | -0.188 | 0.871 | 0.576 | 1.51 | 0.155 | 0.318 | -0.0574 | 0.171 | 0.297 | 1.51 | 1.26 | 0.453 | 1 | 0.896 | 0.251 | 1.83 | -0.177 | 2.12
TCTTGTAGATCATGCAGGTTAAGAAAGCCTGAGT | 0.492 | 0.415 | -0.144 | 0.657 | -0.00581 | 1.14 | -0.222 | 1.51 | 2.51 | 2.08 | 1.44 | 0.879 | 0.847 | 1.07 | 0.117 | 0.641 | 0.527 | 0.812 | 0.221 | 0.285
TCTTGTAGATCAGCAGGTTAAGACAGCTGGCCAA | 0.409 | 0.423 | -0.459 | 0.114 | -0.579 | 0.79 | -0.112 | 1.46 | 2.57 | 2.02 | 1.91 | 0.417 | 0.269 | 0.156 | 0.137 | 0.129 | -0.0251 | 0.309 | 0.389 | 0.0665
ATCTCTAGCTAAGACTCAGTTCAGTGAAGAACGC | 0.167 | 0.272 | 0.317 | -0.057 | 0.629 | -0.233 | -0.0864 | -0.493 | -0.13 | -0.144 | -0.0797 | 0.0403 | 0.405 | 0.581 | 0.595 | 0.728 | 1.14 | 0.508 | 0.699 | 0.0718
TCATATAGGTAAATGCGAGGTGAAAGTCCGATCT | 1.14 | 1.58 | 0.216 | 0.944 | -0.00137 | 2.07 | 1.06 | 2.53 | 4.02 | 3.07 | 4.13 | 3.06 | 1.27 | 1.1 | 1.14 | 1.1 | 0.0797 | 1.67 | 1.15 | 0.77
CGTCAAAGTTCAACTAAGGGAACGTAAAGCACGC | 6.99 | 6.08 | 3.68 | 3.74 | 1.85 | 4.93 | 4.78 | 5.73 | 1.94 | 4.2 | 0.0961 | 1.71 | 0.646 | 0.162 | 2.6 | 4.91 | 3.23 | 3.84 | 1.55 | 5.25
AGAATGAGGTTCTACGTAGATCAGGGAAGAAAGT | -0.522 | -0.707 | -0.69 | -0.345 | -0.624 | -0.336 | 0.146 | -0.165 | -0.125 | -0.13 | 0.0808 | 0.054 | 0.621 | 0.606 | -0.411 | -0.126 | 0.193 | -0.0619 | -0.303 | -0.407
TCGCCTAGGTCAGATCGGGCCAGTATACGCTATA | 1.75 | 1.2 | -0.481 | 0.65 | -0.762 | 1.71 | 0.474 | 1.19 | 1.68 | 1.28 | 1.92 | 1.11 | -0.622 | -0.724 | -0.2 | 1.23 | -0.531 | 1.05 | -0.742 | 3.12
CGTCCAAGGTCAGCAGGTCATTGAAAGCGACGTG | 6.58 | 4.67 | 1.51 | 3.86 | -0.214 | 5.46 | 5.09 | 4.94 | 1.14 | 3.42 | 2.83 | 3.78 | 0.265 | -0.0575 | 3.28 | 4.51 | 0.829 | 5.89 | 0.397 | 5.51
TCTTGTAGATCAATAGAGGTTTAGAAAGTGCGCT | 0.391 | 0.283 | -0.272 | 0.00462 | -0.299 | 0.237 | -0.452 | 1.23 | 2.5 | 1.69 | 1.65 | 0.249 | 0.996 | 0.224 | -0.539 | 0.49 | -0.0138 | 0.588 | 0.0314 | -0.311
TTACCAAGGTGAAGGGCGTTGATCCCTCTGTAGA | 0.622 | 0.629 | -0.192 | 0.495 | -0.575 | 1.47 | 0.846 | 2.19 | 0.835 | 1.69 | 1.73 | 2.43 | -0.0766 | -0.0935 | 0.279 | 0.365 | -0.351 | 0.762 | -0.0384 | 1.64
CCTAGCAGGCCAATCTGGGTCACTGAAGGCTTGA | 1.19 | 1.16 | -0.588 | 0.364 | -1.38 | 3.01 | 1.75 | 2.55 | 0.263 | 1.81 | 4.44 | 5.17 | 0.524 | 0.356 | 0.812 | 0.783 | -0.752 | 1.67 | -0.428 | 1.64
